Laboratory results reported in the supplement of paper PMC6555819.

Key:
Test in all cases: PBM binding z-score (relative to random genomic background probes); higher = stronger binding; sequences stand for … in GC…GCGATTGACAGCGTAGAATGAAGG
[1] = test system: RARb homodimer (NR concentration 270 nM)
In short: (§1)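 The probes on custom Agilent 4×180K protein-binding microarrays were double-stranded, with 34-nt variable regions bearing direct-repeat seeds, single-nucleotide variants, half-site ablations and random human genomic background sequences. Incubation lasted 1 h with ligand-free nuclear receptor dimers in PBS pH 7.4, 2% milk, 0.02% Triton X-100, 1 mM DTT, 0.2 mg/mL BSA and 0.4 mg/ml salmon testes DNA. Antibodies against each partner (one per run) detected bound dimers, and fluorescence scans were regression-normalized. Binding z-scores take the random background probes as reference.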

[2] = test system: RARg:RXRa (NR concentration 270 nM, RXRa partner concentration 90 nM)
In short: as §1

[3] = test system: RARg homodimer (NR concentration 270 nM)
In short: as §1

[4] = test system: RXRa DBDmut IVT, anti-RXR (DBD mutation: RXRa K156A/R161A, NR concentration 90 nM)
In short: as §1

[5] = test system: RXRa homodimer (NR concentration 180 nM)
In short: as §1

[6] = test system: THRa:RXRa (NR concentration 90 nM, RXRa partner concentration 90 nM)
In short: as §1

[7] = test system: THRa homodimer (NR concentration 90 nM)
In short: as §1

[8] = test system: VDR homodimer (NR concentration 270 nM)
In short: as §1

CTCGAAAGGTCGGTTGAGGTGAGCATACGGATAA
PBM binding z-score [1]: 2.57
PBM binding z-score [2]: 3.04
PBM binding z-score [3]: 2.99
PBM binding z-score [4]: 0.598
PBM binding z-score [5]: 2.33
PBM binding z-score [6]: 5.04
PBM binding z-score [7]: 1.56
PBM binding z-score [8]: 0.64

CCTTACGCGTCAAGGTTATAGCACGGGTGGTACG
PBM binding z-score [1]: 0.818
PBM binding z-score [2]: 0.576
PBM binding z-score [3]: 0.348
PBM binding z-score [4]: 0.122
PBM binding z-score [5]: 1.06
PBM binding z-score [6]: 1.5
PBM binding z-score [7]: 0.517
PBM binding z-score [8]: 0.299

GCTATTAGTTGAAAGGACAACCGAATGATTCTCG
PBM binding z-score [1]: 1.25
PBM binding z-score [2]: 0.533
PBM binding z-score [3]: 1.2
PBM binding z-score [4]: 0.922
PBM binding z-score [5]: 0.0459
PBM binding z-score [6]: 0.487
PBM binding z-score [7]: 0.292
PBM binding z-score [8]: 0.311

ACAGACAGGTGATAAAGGTAACTCAGGCTATCAT
PBM binding z-score [1]: 0.459
PBM binding z-score [2]: 0.384
PBM binding z-score [3]: 0.498
PBM binding z-score [4]: -0.109
PBM binding z-score [5]: 0.225
PBM binding z-score [6]: 1.15
PBM binding z-score [7]: -0.0543
PBM binding z-score [8]: -0.632

ACAGACAGGTGAGTGAAGGGAACTCAGCTGGACG
PBM binding z-score [1]: -0.231
PBM binding z-score [2]: 0.199
PBM binding z-score [3]: 0.0505
PBM binding z-score [4]: -0.777
PBM binding z-score [5]: 0.39
PBM binding z-score [6]: 0.0282
PBM binding z-score [7]: -0.679
PBM binding z-score [8]: -0.331

CCTAGGAGGCCAATCTGGGTCACTCAAGGCTTGA
PBM binding z-score [1]: 2.69
PBM binding z-score [2]: 1.66
PBM binding z-score [3]: 2.12
PBM binding z-score [4]: -0.07
PBM binding z-score [5]: 1.19
PBM binding z-score [6]: 4.21
PBM binding z-score [7]: 0.462
PBM binding z-score [8]: 0.0459

TTGCCAAGGTGAGCTGAGGTCGTTGATCCAACTC
PBM binding z-score [1]: 1.42
PBM binding z-score [2]: 1.02
PBM binding z-score [3]: 0.784
PBM binding z-score [4]: -0.052
PBM binding z-score [5]: 0.78
PBM binding z-score [6]: 4.62
PBM binding z-score [7]: 2.03
PBM binding z-score [8]: 1.75

TAGCCTAGGTCATTCAGGGGCCAGTACAGAAAGC
PBM binding z-score [1]: 3.28
PBM binding z-score [2]: 5.87
PBM binding z-score [3]: 4.35
PBM binding z-score [4]: 1.94
PBM binding z-score [5]: 2.7
PBM binding z-score [6]: 3.4
PBM binding z-score [7]: 0.784
PBM binding z-score [8]: 1.56

CCTCGGAGGATAGAAGGTCAGAGCTGTCCGCTTT
PBM binding z-score [1]: 2.9
PBM binding z-score [2]: 2.17
PBM binding z-score [3]: 2.05
PBM binding z-score [4]: -0.11
PBM binding z-score [5]: 1.52
PBM binding z-score [6]: 1.66
PBM binding z-score [7]: -0.386
PBM binding z-score [8]: -0.101

GGAACGAGGGCATTCGAGTTGATAGTATGGCGAT
PBM binding z-score [1]: 0.948
PBM binding z-score [2]: 1.22
PBM binding z-score [3]: 1.61
PBM binding z-score [4]: 3.39
PBM binding z-score [5]: 0.99
PBM binding z-score [6]: 3.38
PBM binding z-score [7]: 0.0512
PBM binding z-score [8]: 3.37

TAGCCTAGGTCATGGGCAAGTATACCACGCGAAC
PBM binding z-score [1]: 3.17
PBM binding z-score [2]: 4.22
PBM binding z-score [3]: 4.58
PBM binding z-score [4]: 0.0807
PBM binding z-score [5]: 3.44
PBM binding z-score [6]: 3.34
PBM binding z-score [7]: 1.26
PBM binding z-score [8]: 0.341

GATACATGGTCAGCTAGAGGCCAGAGTATGGAAA
PBM binding z-score [1]: 0.679
PBM binding z-score [2]: 1.39
PBM binding z-score [3]: 0.818
PBM binding z-score [4]: -0.556
PBM binding z-score [5]: 0.128
PBM binding z-score [6]: -0.168
PBM binding z-score [7]: -1.01
PBM binding z-score [8]: -0.418

CGAACTAGGTCATCCAGTACAGTGAATACATTGA
PBM binding z-score [1]: 3.05
PBM binding z-score [2]: 3.9
PBM binding z-score [3]: 4.84
PBM binding z-score [4]: 2.61
PBM binding z-score [5]: 2.78
PBM binding z-score [6]: 3.04
PBM binding z-score [7]: 1.43
PBM binding z-score [8]: 2.24

CGGAGTAGGTTATGGGGCATTCAGGCAACGGTGA
PBM binding z-score [1]: 1.26
PBM binding z-score [2]: 0.544
PBM binding z-score [3]: 0.721
PBM binding z-score [4]: -0.446
PBM binding z-score [5]: 0.668
PBM binding z-score [6]: 0.705
PBM binding z-score [7]: 0.801
PBM binding z-score [8]: 0.416

GCAAACAGGTGAAACGCAGGTAACTCAGGGTGGC
PBM binding z-score [1]: 0.0626
PBM binding z-score [2]: 0.796
PBM binding z-score [3]: 0.0633
PBM binding z-score [4]: -0.459
PBM binding z-score [5]: 0.616
PBM binding z-score [6]: 1.52
PBM binding z-score [7]: -0.516
PBM binding z-score [8]: -0.658

CCTATTAGTTGAACATAAGGGCAACCGAAGCTCG
PBM binding z-score [1]: 1.97
PBM binding z-score [2]: 1.48
PBM binding z-score [3]: 1.14
PBM binding z-score [4]: 0.521
PBM binding z-score [5]: 0.64
PBM binding z-score [6]: 2.06
PBM binding z-score [7]: 1.04
PBM binding z-score [8]: 0.571

CGAACTAGGTCATCCAGGACAGGGAATACATTGA
PBM binding z-score [1]: 2.82
PBM binding z-score [2]: 3.79
PBM binding z-score [3]: 4.29
PBM binding z-score [4]: 2.17
PBM binding z-score [5]: 2.65
PBM binding z-score [6]: 3.52
PBM binding z-score [7]: 1.93
PBM binding z-score [8]: 1.73

TAGCCTAGGTCATTCGGCCAGTATAGTACGCATC
PBM binding z-score [1]: 3.12
PBM binding z-score [2]: 3.81
PBM binding z-score [3]: 4.13
PBM binding z-score [4]: 1.7
PBM binding z-score [5]: 2.52
PBM binding z-score [6]: 2.66
PBM binding z-score [7]: 0.61
PBM binding z-score [8]: 1.6

CGTCCAAGATCAAGGTCAGTGAAAGAGACTCGAA
PBM binding z-score [1]: 2.88
PBM binding z-score [2]: 2.83
PBM binding z-score [3]: 3.03
PBM binding z-score [4]: 1.15
PBM binding z-score [5]: 2.01
PBM binding z-score [6]: 2.86
PBM binding z-score [7]: 1.63
PBM binding z-score [8]: 0.979

CGAACGAGTGCATGAGTTGATAGCAAATGCCGAT
PBM binding z-score [1]: -0.322
PBM binding z-score [2]: 0.343
PBM binding z-score [3]: 0.307
PBM binding z-score [4]: 3.2
PBM binding z-score [5]: 0.414
PBM binding z-score [6]: -0.0112
PBM binding z-score [7]: -0.726
PBM binding z-score [8]: 2.6

CCGACTGGGGCAGAAAGTTTACCATACCATCCGG
PBM binding z-score [1]: 0.899
PBM binding z-score [2]: -0.0805
PBM binding z-score [3]: 0.478
PBM binding z-score [4]: -0.44
PBM binding z-score [5]: -0.178
PBM binding z-score [6]: -0.72
PBM binding z-score [7]: -0.708
PBM binding z-score [8]: 0.157

CGAACTAGGTCAAGGACACTGAATCTCCGCACGC
PBM binding z-score [1]: 3.08
PBM binding z-score [2]: 3.94
PBM binding z-score [3]: 4.67
PBM binding z-score [4]: 1.55
PBM binding z-score [5]: 2.66
PBM binding z-score [6]: 3.49
PBM binding z-score [7]: 3.04
PBM binding z-score [8]: 0.782

TCTTGTAGATCAATAGAGGTTAAGGAAGTGCGCT
PBM binding z-score [1]: 1.1
PBM binding z-score [2]: 0.898
PBM binding z-score [3]: 0.454
PBM binding z-score [4]: 0.775
PBM binding z-score [5]: 1.61
PBM binding z-score [6]: 2.38
PBM binding z-score [7]: -0.179
PBM binding z-score [8]: 0.208

GCATATAGGAAATACAAGGTGAAAGTCCGATTGT
PBM binding z-score [1]: 0.623
PBM binding z-score [2]: 0.263
PBM binding z-score [3]: 0.484
PBM binding z-score [4]: 0.294
PBM binding z-score [5]: 0.281
PBM binding z-score [6]: 1.94
PBM binding z-score [7]: 0.81
PBM binding z-score [8]: -0.126

TCTTGTAGCTCAACAGGAGGTTAAGAAAGATCGA
PBM binding z-score [1]: -0.0225
PBM binding z-score [2]: 0.173
PBM binding z-score [3]: 0.0214
PBM binding z-score [4]: -0.206
PBM binding z-score [5]: 0.559
PBM binding z-score [6]: 0.491
PBM binding z-score [7]: -1.06
PBM binding z-score [8]: -0.327

TCTAGTTGGTCAAAGGTCACCCACTCGAAATGCG
PBM binding z-score [1]: 5.15
PBM binding z-score [2]: 7.19
PBM binding z-score [3]: 6.47
PBM binding z-score [4]: 1.86
PBM binding z-score [5]: 8.17
PBM binding z-score [6]: 3.7
PBM binding z-score [7]: 1.8
PBM binding z-score [8]: 2.58

CGTCCAAGGTCAGCAGGTCGGTGAAAGCGACGTG
PBM binding z-score [1]: 4.14
PBM binding z-score [2]: 5.49
PBM binding z-score [3]: 6.04
PBM binding z-score [4]: 2.37
PBM binding z-score [5]: 4.37
PBM binding z-score [6]: 3.57
PBM binding z-score [7]: 1.92
PBM binding z-score [8]: 1.3

CCAGACAGGTCAGAAGGTAACTCAGCCTCGATTA
PBM binding z-score [1]: 2.66
PBM binding z-score [2]: 3.85
PBM binding z-score [3]: 3.63
PBM binding z-score [4]: 1.34
PBM binding z-score [5]: 2.61
PBM binding z-score [6]: 1.39
PBM binding z-score [7]: 0.239
PBM binding z-score [8]: 0.366

ATATGTATGTTACATCCGGGTCATTCAGGCTATG
PBM binding z-score [1]: 2.37
PBM binding z-score [2]: 1.63
PBM binding z-score [3]: 1.26
PBM binding z-score [4]: 0.811
PBM binding z-score [5]: 2.21
PBM binding z-score [6]: 3.04
PBM binding z-score [7]: 2.62
PBM binding z-score [8]: 1.99
